Screening results (PubChem)
Shown are actives, neighbours in structure and some others; about 2.1% of the full set was active somewhere.
MLLE-PAM2 inh: inhibitors of microRNA-mediated deadenylation, human PABP1 MLLE binding. P11940. 360,000 tested, 0.36% active. AID 588489. GST-MLLE / FITC-PAM2 fluorescence polarization. inhibition, % at 20 µM; in the data active means inhibition above about 35%, passing the limit was not always enough;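 further: plate controls were DMSO wells with GST-MLLE for no effect and wells lacking GST-MLLE protein for full effect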
NRP1-CendR mod: NRP-1/CendR interaction modulation. O14786. FAM-RPARPAR peptide binding to NRP-1, fluorescence polarization. inhibition, % at 25 µM. 360,000 tested, 0.85% active. AID 602438;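 active means inhibition or corrected inhibition above about 18%, plus a signal ratio from 0.5 to 1.5, limit read from the data, passing the limit was not always enough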
eIF4H FP inh: inhibitors of RNA binding by human eIF4H | inhibition, % at 35 µM | 290,000 tested, 0.94% active | eIF4H fluorescence polarization binding assay | AID 2012 | Q15056;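 further: calls also rest on retests at 20 µM and on dose response follow-up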
PABP polyA inh: PABP-poly(A) binding inhibition | PABP-poly(A) RNA binding, fluorescence polarization | inhibition, % at 35 µM | 290,000 tested, 1% active | AID 2014;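 further: calls also rest on retests at 20 µM and on dose response follow-up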
* hit, by the source's call; ? = inconclusive; / = no result shown; + = active, no number. Unless noted, how the calls were made is not given here.

SMILES | MLLE-PAM2 inh | NRP1-CendR mod | eIF4H FP inh | PABP polyA inh
O=C(c1ccc(-c2ccccc2)cc1)N1CCN(c2ccc3c(c2)C2CC3CCN2C(=O)OCc2ccccc2)CC1 (stereo not drawn) | 14 | 32* | / | /
CCOc1ccc(CN2CCNC(=O)C2CC(=O)NCCc2cnccn2)cc1 (stereo not drawn) | 7 | 6 | -2 | 24
CCN(CC)c1ccc(/C=N/NC(=O)c2cccc(S(=O)(=O)Nc3ccccc3OC)c2)cc1 | 4 | -35 | 52* | 16
Cc1ccc(S(=O)(=O)N2CCC(=O)N(CCOC(=O)Nc3ccccc3C)CC2)cc1 | 4 | 19* | -3 | 6
Nc1ccc2oc3ccc(N)cc3c(=O)c2c1 | 16 | 9 | 79* | 60*
c1ccc(-c2ccc3cnccc3n2)cc1 | 7 | 1 | / | /
Cn1nnnc1SCc1nnc(-c2ccccc2Br)o1 | -11 | -2 | 4 | -7
COc1ccc(C)c2sc(=NC(=O)c3ccc(C(C)=O)cc3)n(C)c12 | 13 | -2 | 90* | 57*
CCCC(=O)Nn1cnc2c(c1=O)C1(CCCC1)Cc1ccccc1-2 | -5 | 25* | -2 | -2
CCOc1ccc(-n2cc(-c3ccccc3)c3c(=S)nc[nH]c32)cc1 | 39* | 5 | 6 | 1
CCOc1cc(NC(=S)NCCCN2CCOCC2)c(OCC)cc1NC(=O)c1cccs1 | 17 | 24* | -6 | -13
CCO[C@H]1OC(C(=O)NC2CC2)=C[C@@H](c2ccccc2)[C@@H]1CCCO | -3 | 26* | -12 | -10
Cc1ccc(C(=O)NC(=S)NNC(=O)c2ccc([N+](=O)[O-])cc2)cc1 | 24 | 0 | 9 | -6
Cc1nc(CSc2ccc(Br)cc2)cs1 | 3 | 20* | 0 | 0
CN(C)c1ccc(C(CNC(=O)Cc2cccc3ccccc23)N(C)C)cc1 (stereo not drawn) | 5 | 9 | 6 | -1
CCc1ccccc1Nc1nn2c(=O)c3ccc(C(=O)NCc4ccccn4)cc3nc2s1 | -5 | 5 | 20 | 6
CCCCn1c(=O)c(CCC(=O)OCC(=O)NC(=O)NCCC(C)C)nc2ccccc21 | 18 | 2 | + | 58
Cc1cc2cc(CNC(=O)c3ccc(Br)o3)ccc2[nH]1 | 57* | 10 | 9 | 26
CCCCC1OC23CCCCC2C(C#N)(C#N)C1(C#N)C(=N)O3 (stereo not drawn) | 23 | 1 | ? | -6
COc1ccc(N(CC(=O)N2CCC(C(N)=O)CC2)S(=O)(=O)c2ccccc2)cc1 | 9 | 12 | 1 | 8
CCCC(=O)Nc1cccc2c1CCCC2 | -3 | -4 | 0 | -6
COc1ccc([N+](=O)[O-])cc1N(CC(O)CN1CCCCC1)S(=O)(=O)c1ccc(C)cc1 (stereo not drawn) | 0 | -1 | 112* | 99*
COCCN1CN(S(=O)(=O)c2ccc(Cl)cc2)c2nc3ccccc3nc21 | 9 | -3 | -1 | 3
N=c1c2c3c(sc2ncn1Nc1ccccc1)CCC3 | 0 | 3 | 31 | 19
C=CCOc1ccccc1CN1CCC(Cc2ccccc2)CC1 | -4 | 5 | 2 | -1
Brc1ccc(-c2csc(/N=C/N3CCCC3)n2)cc1 | 11 | 6 | + | 67*
N#CC(c1cccc([N+](=O)[O-])c1)C(CC(=O)c1ccccc1)c1ccccc1 (stereo not drawn) | -13 | -2 | / | /
Cc1cc(-c2cc(C(=O)NCc3ccccc3)on2)nc(S(C)(=O)=O)n1 | 5 | 0 | -10 | 7
Nc1nc(-c2ccc3c(c2)CCO3)cs1 | 13 | 7 | 0 | 91*
C=CCn1c(NC(=O)c2ccco2)c(S(=O)(=O)c2ccccc2)c2nc3ccccc3nc21 | / | / | 62* | 64*
